# Assay results from PubChem BioAssay (Tox21).
# Calls of active or inactive are those of the source. Calls come from the whole dose curve; as a rule, active = well fitted curve in the direction sought with a large enough effect in the repeat runs; inconclusive = weak or mixed curves; inactive = flat fitted curve, though single readings scatter.
# Assay: qHTS assay to test for compound auto fluorescence at 535 nm (green) in HEK293 cells (AID 720680)
# Conditions: green autofluorescence 485/535 nm; series mostly up to 91.3 µM
# From the text: U.S. Tox21 Program National Center for Advancing Translational Sciences [NCATS] NIH Chemical Genomics Center [NCGC] U.S. Environmental Protection Agency [EPA] National Institutes of Environmental Health Sciences [NIEHS] National Toxicology Program [NTP] U.S. Food and Drug Administration [FDA] Tox21 Assay Overview: Compound auto fluorescence often interferes with screening of the compound library against various biological targets and signaling pathways. Some of these compounds may have fluorophoric properties. Such properties may interfere with the assay outputs resulting in false positives and/or negatives. To decrease such complications and ensure the compound activities are relevant in terms of biological response, the Tox21 10K compound library was screened for auto fluorescence. From the fluorophores used as reporter signals in our screening assays, the auto fluorescence equivalencies of compounds against three fluorophores have been evaluated: Triamterene, Fluorescein and Rose Bengal sodium for blue, green and red fluorescence, respectively. The fluorescence intensities were measured using Excitation/Emission wavelengths at 405/460nm, 485/535nm and 540/590nm for blue, green and red labels, respectively. This assay includes the green fluorescence data.
# Tox21 Assay Protocol Summary: 2,000 HEK293 cells in 5 uL of culture medium containing 10% dialyzed FBS per well were dispensed into black wall/clear bottom 1536-well plates using a Multidrop Combi Dispenser (Thermo Scientific). The assay plates were incubated for 4-5 hr at 37C to allow cell attachment to the well bottom, followed by the transfer of 23 nL compound or DMSO vehicle by a pintool work station (Kalypsys, San Diego, CA). After the assay plates were incubated overnight at 37C and 5% CO2, fluorescence intensities in the assay plates were measured by an Envision (PerkinElmer, Shelton, CT) plate reader using three labels for measuring blue, green and red fluorescence at […] 460, 535 and 590nm respectively.
row,SMILES,outcome
1,O=S(=O)(O)c1ccc2ccccc2c1,inactive
2,C=C(C)C(=O)O[C@H]1C[C@@H]2CC[C@@]1(C)C2(C)C,inactive
3,CC(C)c1ccc(S(=O)(=O)O)cc1,inactive
4,CCN(CC)CCCC(C)Nc1ccnc2cc(Cl)ccc12 (stereo not given),inactive
5,c1ccc2scnc2c1,inactive
6,CCCC(C)=O,inactive
7,Fc1ccc(Br)cc1,inactive
8,CCCCC(CC)CO (stereo not given),inactive
9,CC1=CC(=O)NS(=O)(=O)O1,inactive
10,C#CCN(C)Cc1ccccc1,inactive
11,CC[C@H](C)C(=O)O[C@H]1C[C@@H](C)C=C2C=C[C@H](C)[C@H](CC[C@@H]3C[C@@H](O)CC(=O)O3)[C@H]21,inactive
12,COc1cc(Cc2cnc(N)nc2N)cc(OC)c1OC,inactive
13,O=c1[nH]nnc2ccccc12,inactive
14,CCCSc1ccc2nc(NC(=O)OC)[nH]c2c1,inactive
15,C=C(C)C(=O)OCCOCCOCCOC(=O)C(=C)C,inactive
16,CC(=O)OCC(=O)[C@@]12N=C(C)O[C@@H]1C[C@H]1[C@@H]3CCC4=CC(=O)C=C[C@]4(C)[C@H]3[C@@H](O)C[C@@]12C,inactive
17,Cc1ccc(S(N)(=O)=O)cc1,inactive
18,COS(C)(=O)=O,inactive
19,C[C@H]1C[C@H]2[C@@H]3CCC4=CC(=O)C=C[C@]4(C)[C@@]3(F)[C@@H](O)C[C@]2(C)[C@@]1(O)C(=O)CO,inactive
20,NNc1nncc2ccccc12,inactive

row,SMILES,outcome
1,O=C(CC(C(=O)OC1CCCCC1)S(=O)(=O)O)OC1CCCCC1 (stereo not given),inactive
2,N[C@@H](Cc1cc(I)c(Oc2cc(I)c(O)c(I)c2)c(I)c1)C(=O)O,inactive
3,c1ccc2c(c1)ccc1ccccc12,inactive
4,OCCOCCN1CCN(C2=Nc3ccccc3Sc3ccccc32)CC1,inactive
5,CCCCCCCCCCCCCCCO,inactive
6,CC(=O)Nc1ccccc1,inactive
7,O=c1[nH]c(=O)n([C@H]2C[C@H](O)[C@@H](CO)O2)cc1Br,inactive
8,CCCCCOC(C)=O,inactive
9,CCCCCCOCCO,inactive
10,CCCCCCCCCCCCOCCO,inactive
11,CCc1ccc(CCOc2ccc(CC3SC(=O)NC3=O)cc2)nc1 (stereo not given),inactive
12,O=C=NCCCCCCN=C=O,inactive
13,O=C(O)c1ccc(C(=O)O)cc1,inactive
14,O=C(O)[C@H](O)[C@@H](O)[C@H](O)[C@H](O)CO,inactive
15,c1c[nH]cn1,inactive
16,CC(=O)CC(=O)Nc1ccccc1,inactive
17,CCc1cccc(C)c1N,inactive
18,CC(C)(N)CO,inactive
19,COCCCOc1ccnc(CS(=O)c2nc3ccccc3[nH]2)c1C (stereo not given),inactive
20,CC(O)COCC(C)O (stereo not given),inactive
